Experimental data as given in publication PMC12136788.
Substitutions are numbered along the chain they refer to. Whole data set: some 5,800 sequences, median “enrichment r” near 0.68, cut for the highest 2% near 11. The sample as a whole holds a higher share of the highest values than the screen did.

B1: ENSG00000107863:be:win_4801|CDS|ENSG00000107863|bound_else_gene|NA|bound_elsewhere_windowed (ssRNA)
RNA: GGGAGUUCUACAGUCCGACGAUCUCCAGUCGACUGAGCCCUGAGGUGCAAUCCGUGGCAGAGAGCAAGGGGGACGAGGCAGAUGACGAGAGAAGCGAACUCAUCAGUGAAGGGCGGCCUGUGGAAACCGACAGCGAGAGCGAGCAACAGAGGAUUGAGCAUCA
B2: chr17:41691520:41691533:+|3pUTR|ENSG00000173812|msi1_unk|total|mutant (ssRNA)
RNA: GGGAGUUCUACAGUCCGACGAUCGGAACAAAUCUCAAACUGAUCCAUCAGUCAUGCCGCCCGCUGCCGAGCUUGCAACUUAACCGCAGCAGCUGCCCAAUGCCAUGUGAAGUAACAAACUGGUUUUUGGUUUUUUUUUCCCCUCAACAGAGGAUUGAGCAUCA
B3: chr19:5558166:5561399:-|three_prime_utr|ENSG00000223573|control|control|control (ssRNA)
RNA: GGGAGUUCUACAGUCCGACGAUCCCAGCUGAUGCACACUGCUUCAGACACUCCUGCUGGAGCCCCAGUCCCUGACAAGGACCUAGGACAUUUUUGCUCCUGCCCAGCCUAUCGGGAGGGAGCCUUGAGCCUUUCAGCUCUGCUCAACAGAGGAUUGAGCAUCA
B4: ENSG00000070961:be:win_51|CDS|ENSG00000070961|bound_else_gene|NA|bound_elsewhere_windowed (ssRNA)
RNA: GGGAGUUCUACAGUCCGACGAUCUUUGAAGGAAGCUAAUCAUGAUGGAGACUUUGGAAUUACGCUCGCAGAGCUGCGGGCUCUCAUGGAGCUCAGGUCCACAGAUGCAUUACGAAAAAUACAGGAAAGCUAUGGAGAUGUCUACAACAGAGGAUUGAGCAUCA
B5: chr16:48080881:48083801:-|three_prime_utr|ENSG00000140798|control|control|control (ssRNA)
RNA: GGGAGUUCUACAGUCCGACGAUCUGAGUUUGACAAGCCUGAAGUCCUUGCAGAGAAGCCAGAUUCUGCAUUUGCGAUGUUACUAGCAGCAGAAGUCAGAUUGUAGAGGUCCUGGCGGCUGAUUCUAGAGGAGGAAGAGGCUCUCAACAGAGGAUUGAGCAUCA
B6: chr1:205790044:205790145:-|3pUTR|ENSG00000133065|msi1|FALSE|bound_elsewhere (ssRNA)
RNA: GGGAGUUCUACAGUCCGACGAUCAGAUUCUUCUGCCUCUUUCUCCUUUCCAGACCCCUACUCUGUGCAGUGCUGACCACAGCUAGAGCCACCGCCCCAUUGCUCAACCAGUAUUUAUUUCCCUAAACGACCCUUCCUCACAUUCAACAGAGGAUUGAGCAUCA
B7: chr11:107429260:107429366:-|CDS|ENSG00000152404|unk|FALSE|unique (ssRNA)
RNA: GGGAGUUCUACAGUCCGACGAUCGAGGAAACCCACAUAUUCAGAUAAAGCACAAAAUUGUCAAGAAAGUAGAGAAUCAGACUUAGUAAAAUAUGGUAACAGUUCAAGGGAUAGAUAUGCUACAACAGAUACUGCAAAAAAUAGCAACAGAGGAUUGAGCAUCA
B8: chr7:5606511:5606625:+|3pUTR|ENSG00000075618|msi1_unk|FALSE|overlapping (ssRNA)
RNA: GGGAGUUCUACAGUCCGACGAUCGGGUGUCUUGGUCUUUUAUUUUUUGUAAGUGUCAUUUGUAUAACUCUAAACGCCCAUGAUAGUAGCUUCAAACUGGAAAUAGCGAAAUAAAAUAACUCAGUCUGCAGCCCCAGGCCGGCCCAACAGAGGAUUGAGCAUCA
B9: chr3:46835109:46836203:-|three_prime_utr|ENSG00000160808|control|control|control (ssRNA)
RNA: GGGAGUUCUACAGUCCGACGAUCUGAAGGCACAAGCUGUUCCAGUAUAAUAAAGAAAAUAAUUAAAUUAAGAAAAGUUAUACUAGAAAUAAGAUAUAGGUAUGAUUAUUAUUAAUCAUUAGUUUGUAGUAUUACUUUGUUCUACAACAGAGGAUUGAGCAUCA
B10: chr10:104129887:104130138:-|three_prime_utr|ENSG00000197748|control|control|control (ssRNA)
RNA: GGGAGUUCUACAGUCCGACGAUCAAAAAAUCAUUUCAUUUGGGUAAAAUGAUUUCCUUUUCUUUCUUACUGGGAAAUUGAAGUAGCAUGUCCUCUGAGUUGCAUGUUUUAGAUAAAAAAUUGUUUAAUUUUAGCCUUAAUUGUCAACAGAGGAUUGAGCAUCA
B11: chr11:62152232:62152344:+|3pUTR|ENSG00000149503|unk|FALSE|unique (ssRNA)
RNA: GGGAGUUCUACAGUCCGACGAUCUGCUCUGUAAAUAGUUGUUUUAAUUUAGCUGAAUGUUAGCAUUUUAGUCUUUGGCAUUUUAGCGUUUGGGAGGUAGAUUAAUAAAGUAUAUUCCUUCAAGCCUGCUGUUGAUACCAUGAACAACAGAGGAUUGAGCAUCA
B12: chr15:38352922:38353023:+|3pUTR|ENSG00000166068|msi1|FALSE|unique (ssRNA)
RNA: GGGAGUUCUACAGUCCGACGAUCUACAUAUAAAUUUAUUUCUUUUGCAGAGCAUUAUAUUACUGGAUGUUUAAUUUACAAAAUAGUUGGGUAAAUGUUCCAACAAACUUUAAAGUACCUUGAAGUCAAAUUGUCUGUUUUUGUCAACAGAGGAUUGAGCAUCA
B13: chr15:38352922:38353023:+|3pUTR|ENSG00000166068|msi1|total|mutant (ssRNA)
RNA: B12 RNA with U83C, A84C
B14: chr18:9400975:9401076:+|3pUTR|ENSG00000128791|msi1|FALSE|unique (ssRNA)
RNA: GGGAGUUCUACAGUCCGACGAUCUAUAAAAAUAGAUAAUGCUCUUGGACACAUUUUGUAUUAUUCAUGAUCUGAAUAGUAGUUAGUUAAAAGAUCAUUUGUAAUAUUAUGAUCAACUGUUAUAAAUUAAGGUCUUAAUACCUUCAACAGAGGAUUGAGCAUCA
B15: chr15:76949589:76949706:+|3pUTR|ENSG00000117906|msi1_unk|total|mutant (ssRNA)
RNA: GGGAGUUCUACAGUCCGACGAUCAUAAAUUUUUGUUUUUGUUCUAAGCCGAUUUAAUUUGGGAACUGACAGGACAAUGUUUUCCGGUUCCGCAUUUUGUUUAAAAACCUUUAAAGAAACCUUCCGAAGGACUCCGACCUCACACAACAGAGGAUUGAGCAUCA
B16: chr7:38725943:38726055:-|3pUTR|ENSG00000006715|unk|total|mutant (ssRNA)
RNA: GGGAGUUCUACAGUCCGACGAUCGAAAUUUUGGGGUCCACCGUGAAUAUUUUGUUAUUUAUUUGUUUGGCUCAUUCUUUAUACCGUAAUGGAAACAUAAGUCCCGGAGUCCGAAAUGAAUUUUUCCGACCUCCGUAAAACCAUCAACAGAGGAUUGAGCAUCA
B17: ENSG00000168003:stop:overlap|stop_codon|ENSG00000168003|stop_codon|NA|stop_codon (ssRNA)
RNA: GGGAGUUCUACAGUCCGACGAUCCUGACAUCCCAGGGGCUGUAAGUGCCAACAUGACUGUGAAGGUAAGAGUUCUAGAUGGGUAGAAACUGACCGGUGGAGGGUGGGCUGGGCUUGUAGAAGUCUGUACCCAGGGGAGCCCCUCAACAGAGGAUUGAGCAUCA
B18: chr2:16549458:16552935:-|three_prime_utr|ENSG00000197872|control|control|control (ssRNA)
RNA: GGGAGUUCUACAGUCCGACGAUCUUGCUACUGGAGUCCUUUAACAACAUCUAUAACGAUAAAAAAUUCCUAAUUGUUUGUGGUAGUAUUUUAAUUCUAGAUGUGUUAUCUCUCUGGGAAGUAUAGUUUAUAGAAACACAAAAUCAACAGAGGAUUGAGCAUCA
B19: chr11:69651733:69651797:+|3pUTR|ENSG00000110092|msi1_unk|FALSE|overlapping (ssRNA)
RNA: GGGAGUUCUACAGUCCGACGAUCAAAACAUUUUAAAAACAUAGAAAAAUUCAGCAAACCAUUUUUAAAGUAGAAGAGGGUUUUAGGUAGAAAAACAUAUUCUUGUGCUUUUCCUGAUAAAGCACAGCUGUAGUGGGGUUCUAGCAACAGAGGAUUGAGCAUCA
B20: chr11:69651696:69651723:+|3pUTR|ENSG00000110092|msi1_unk|total|mutant (ssRNA)
RNA: GGGAGUUCUACAGUCCGACGAUCGAGGAUCCGGUUCCAUCCUUUACGUGUUUAAAAAAAAGCAUAAAAACAUUUUAAAAACACCGAAAAAUUCAGCAAACCAUUUUUAAAGCCGAAGAGGGUUUCCGGCCGAAAAACAUAUUCCAACAGAGGAUUGAGCAUCA
B21: chr4:168926953:168927063:+|3pUTR|ENSG00000129116|msi1_unk|FALSE|overlapping (ssRNA)
RNA: GGGAGUUCUACAGUCCGACGAUCCAAAAGAGUUUUCUAACAAGGUUAAUACCUUAGUUCUUAACAUUUUUUUUCUUUAUGUGUAGUGUUUUCAUGCUACCUUGGUAGGAAACUUAUUUACAAACCAUAUUAAAAGGCUAAUUUCAACAGAGGAUUGAGCAUCA
B22: chr4:67617988:67618115:-|3pUTR|ENSG00000033178|unk|FALSE|unique (ssRNA)
RNA: GGGAGUUCUACAGUCCGACGAUCAAAUGUAGAAUGUUAAAAAUUAUUGCUAGGGUAGUCUUUUUUUUUUCCAGAAACCUAAUUAGGGUAUUAAAUUUUGUGUUUUUUUUGUUUUUUUUUUUUAAACAGAAGCAUGUUAUUUCACAACAGAGGAUUGAGCAUCA
B23: chr4:67617988:67618115:-|3pUTR|ENSG00000033178|unk|total|mutant (ssRNA)
RNA: B22 RNA with U29C, A30C, U50C, A51C, U55C, A56C, U83C, A84C
B24: chr4:138171112:138171219:-|3pUTR|ENSG00000151012|msi1|FALSE|unique (ssRNA)
RNA: GGGAGUUCUACAGUCCGACGAUCUUUUUUUUUUUCACAUCAGUUUGAUCAGGAAAGUGUAUAACACAUCUUAGAGCAAGAGUUAGUUUGGUAUUAAAUCCUCAUUAGAACAACCACCUGUUUCACUAAUAACUUACCCCUGAUCAACAGAGGAUUGAGCAUCA
B25: chr4:168926953:168927063:+|3pUTR|ENSG00000129116|msi1_unk|total|mutant (ssRNA)
RNA: B21 RNA with U54C, A55C, U83C, A84C, U105C, A106C
B26: chr11:69651696:69651723:+|3pUTR|ENSG00000110092|msi1_unk|FALSE|overlapping (ssRNA)
RNA: B20 RNA with C30U, C31A, C83U, C84A, C112U, C113A, C125U, C126A, C129U, C130A

The binders below were run against T1, UNK ZnF1-6 (called full-length) (human, UniProt Q9C0B0 30-357) (assay: nsRBNS (natural sequence RNA bind-n-seq); RBNS binding buffer (assumed for nsRBNS): 25 mM Tris pH 7.5, 150 mM KCl, 3 mM MgCl2, 0.01% Triton X-100, 500 ug/ml BSA, 20 U/ml SUPERase-In, 4 C; UNK is unkempt and MSI1 is Musashi-1; names of the RNAs are library labels; protein concentration not given here; high values mean tight binding).
T1 sequence: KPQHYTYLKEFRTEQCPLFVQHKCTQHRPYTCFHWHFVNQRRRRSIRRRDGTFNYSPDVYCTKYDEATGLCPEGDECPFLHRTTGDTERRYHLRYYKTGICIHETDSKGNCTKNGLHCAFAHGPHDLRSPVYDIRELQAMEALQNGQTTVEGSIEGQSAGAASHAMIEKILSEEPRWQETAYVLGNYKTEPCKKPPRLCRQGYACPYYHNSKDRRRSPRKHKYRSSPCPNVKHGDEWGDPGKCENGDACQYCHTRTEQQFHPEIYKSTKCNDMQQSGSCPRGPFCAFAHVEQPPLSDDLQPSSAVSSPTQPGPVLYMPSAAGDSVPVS

Q: Which binding signal does the source give for B1 here?
A: 0.993 enrichment R

Q: How did the binding signal turn out when B2 was run?
A: 0.624 enrichment R

Q: With B3 as the binder, how does the binding signal read?
A: 0.786 enrichment R

Q: Which binding signal does the source give for B4 here?
A: 0.507 enrichment R

Q: B5 was tested. Which binding signal did it give?
A: 1.15 enrichment R

Q: How did the binding signal turn out when B6 was run?
A: 1.07 enrichment R

Q: For B7, which binding signal is on record?
A: 1.66 enrichment R

Q: With B8 as the binder, how does the binding signal read?
A: 1.39 enrichment R

Q: How did the binding signal turn out when B9 was run?
A: 4.03 enrichment R

Q: Which binding signal does the source give for B10 here?
A: 13.5 enrichment R

Q: B11 was tested. Which binding signal did it give?
A: 110 enrichment R

Q: With B12 as the binder, how does the binding signal read?
A: 1.48 enrichment R

Q: For B13, which binding signal is on record?
A: 0.824 enrichment R

Q: For B14, which binding signal is on record?
A: 2.18 enrichment R

Q: For B15, which binding signal is on record?
A: 0.382 enrichment R

Q: Which binding signal does the source give for B16 here?
A: 0.419 enrichment R

Q: With B17 as the binder, how does the binding signal read?
A: 0.906 enrichment R

Q: How did the binding signal turn out when B18 was run?
A: 4.45 enrichment R

Q: With B19 as the binder, how does the binding signal read?
A: 8.88 enrichment R

Q: Which binding signal does the source give for B20 here?
A: 0.444 enrichment R

Q: How did the binding signal turn out when B21 was run?
A: 20.1 enrichment R

Q: With B22 as the binder, how does the binding signal read?
A: 28.1 enrichment R

Q: B23 was tested. Which binding signal did it give?
A: 0.765 enrichment R

Q: How did the binding signal turn out when B24 was run?
A: 2.58 enrichment R

Q: Which binding signal does the source give for B25 here?
A: 1.12 enrichment R

Q: With B26 as the binder, how does the binding signal read?
A: 13.5 enrichment R
